# Results taken from PubChem BioAssay (NCATS).
# “And” between values parts separate entries of the source, which are not always exact repeats. Equal entries are not always repeated. Records with an inconclusive call do not appear. The source made the active and inactive calls. Unless noted, calls come from the whole dose curve; as a rule, active = well fitted curve in the direction sought with a large enough effect; inconclusive = small, poorly fitted or top-dose-only effect, or another doubt; inactive = no such curve, though single readings can be large; an effect the other way counts as inactive or inconclusive.
# Tests used:
# [1] = target: Glutathione peroxidase 1 (Homo sapiens) (UniProt P07203); test: Primary qHTS Assay for Inhibitors of Recombinant Selenoprotein Glutathione Peroxidase 1 (GPX1) (AID 1845191); settings: recombinant GPX1, GR-coupled NADPH fluorescence, 15 min; series mostly up to 48.8 µM; note: nearly all actives have a fitted effect of over 65% in size; for activity, negative = inhibition: % is set by controls: 0 for no effect and ±100 for the full control effect
# Chain of Glutathione peroxidase 1 (Homo sapiens) (P07203 whole entry, looked up): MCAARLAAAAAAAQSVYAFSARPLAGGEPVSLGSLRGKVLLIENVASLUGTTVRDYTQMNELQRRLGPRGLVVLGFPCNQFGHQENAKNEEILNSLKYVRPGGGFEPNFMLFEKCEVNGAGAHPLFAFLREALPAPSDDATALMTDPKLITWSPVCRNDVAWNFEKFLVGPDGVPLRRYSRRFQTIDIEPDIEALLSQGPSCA
# In short: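 GPX1 10 nM, GR 100 nM, GSH 1 mM, NADPH 0.5 mM, CHP 0.5 mM (final). 30-min cpd preincubation, RT. Ex340/Em450 read t=0, t=15 min.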
# [2] = qHTS for differential inhibitors of proliferation of Plasmodium falciparum line 7G8 (AID 1815); settings: Plasmodium falciparum 7G8 proliferation inhibition; series mostly up to 28.7 µM;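 note: potency is the fitted concentration of half-maximal effect; parasite growth measured after three days of incubation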
# [3] = qHTS for differential inhibitors of proliferation of Plasmodium falciparum line GB4 (AID 1816); settings: Potency: Plasmodium falciparum GB4 proliferation inhibition; series mostly up to 28.7 µM;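 note: potency is the fitted concentration of half-maximal effect; parasite growth measured after 72 h incubation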
# [4] = qHTS for differential inhibitors of proliferation of Plasmodium falciparum line 3D7 (AID 1876); note: potency is the fitted concentration of half-maximal effect; settings: P. falciparum 3D7 proliferation inhibition; series mostly up to 28.7 µM
# [5] = qHTS for differential inhibitors of proliferation of Plasmodium falciparum line W2 (AID 1883); settings: Potency: Plasmodium falciparum W2 proliferation inhibition; series mostly up to 28.7 µM;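 note: potency is the fitted concentration of half-maximal effect; parasites grown with compound for 72 h before lysis and staining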
# [6] = qHTS for differential inhibitors of proliferation of Plasmodium falciparum line HB3 (AID 1886); settings: Potency: Plasmodium falciparum HB3 proliferation inhibition; series mostly up to 28.7 µM;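 note: potency is the fitted concentration of half-maximal effect; parasites grown with compound for 72 h before SYBR Green readout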
# [7] = S16 Schwann cell PMP22 intronic element firefly luciferase assay (AID 624032); settings: S16 rat Schwann cells, PMP22 element FLuc, 24 h; series mostly up to 57.5 µM; note: nearly all actives have a fitted effect of over 30% in size; note: potency is the fitted concentration of half-maximal effect;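 for activity change, negative = inhibition: plate controls were DMSO for no effect and PTC124 positive control mean for full effect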
# In short: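 Rat S16 Schwann cells stably carrying a PMP22 intronic element-driven Fluc reporter were seeded overnight, then exposed to compounds for 24 h at 37 °C. Luminescence was normalized to PTC124 (positive control) and DMSO (0% activity).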
# [8] = target: Cytochrome P450 3A4 (Homo sapiens) (UniProt P08684); test: qHTS for inhibitors of CYP3A4 against the NCATS DSHEA and TCM libraries (AID 1919971); settings: recombinant CYP3A4 enzyme activity, luminescence qHTS; series mostly up to 34.1 µM; note: potency is the fitted concentration of half-maximal effect;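 for activity change, negative = inhibition: % is set by controls: 0 for no effect and ±100 for the full control effect; inhibition lowers luminescence from luciferin made by CYP3A4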
# Chain of Cytochrome P450 3A4 (Homo sapiens) (P08684 whole entry, looked up, canonical isoform): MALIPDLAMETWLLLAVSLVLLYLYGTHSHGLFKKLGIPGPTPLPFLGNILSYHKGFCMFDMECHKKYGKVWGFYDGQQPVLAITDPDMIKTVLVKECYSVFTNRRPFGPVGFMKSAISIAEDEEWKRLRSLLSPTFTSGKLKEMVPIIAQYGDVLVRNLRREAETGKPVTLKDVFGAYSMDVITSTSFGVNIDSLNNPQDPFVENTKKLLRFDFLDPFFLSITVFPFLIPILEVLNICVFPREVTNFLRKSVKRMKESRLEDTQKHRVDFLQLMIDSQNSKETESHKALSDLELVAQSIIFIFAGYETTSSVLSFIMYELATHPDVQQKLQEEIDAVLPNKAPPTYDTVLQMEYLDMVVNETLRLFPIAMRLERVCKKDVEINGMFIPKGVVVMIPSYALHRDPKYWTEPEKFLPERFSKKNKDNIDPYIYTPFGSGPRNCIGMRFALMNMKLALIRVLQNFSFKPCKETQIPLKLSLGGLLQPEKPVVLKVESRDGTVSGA
# In short: (§1)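 Isoform-specific enzyme and substrate levels; enzyme-free wells as background. Reaction: 1x NADPH regenerating system, 30-45 min, room temperature, shielded from light; luminescent detection reagent added, 30 min.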
# [9] = target: Nuclear receptor subfamily 1 group I member 2 (Homo sapiens) (UniProt O75469); test: Dual reporter qHTS for agonist of Pregnane X Receptor (hPXR) against the NCATS DSHEA and TCM libraries: Luminescence readout (AID 1920059); settings: hPXR dual reporter cells, luciferase luminescence agonist; series mostly up to 40 µM; note: potency is the fitted concentration of half-maximal effect
# Chain of Nuclear receptor subfamily 1 group I member 2 (Homo sapiens) (O75469 whole entry, looked up): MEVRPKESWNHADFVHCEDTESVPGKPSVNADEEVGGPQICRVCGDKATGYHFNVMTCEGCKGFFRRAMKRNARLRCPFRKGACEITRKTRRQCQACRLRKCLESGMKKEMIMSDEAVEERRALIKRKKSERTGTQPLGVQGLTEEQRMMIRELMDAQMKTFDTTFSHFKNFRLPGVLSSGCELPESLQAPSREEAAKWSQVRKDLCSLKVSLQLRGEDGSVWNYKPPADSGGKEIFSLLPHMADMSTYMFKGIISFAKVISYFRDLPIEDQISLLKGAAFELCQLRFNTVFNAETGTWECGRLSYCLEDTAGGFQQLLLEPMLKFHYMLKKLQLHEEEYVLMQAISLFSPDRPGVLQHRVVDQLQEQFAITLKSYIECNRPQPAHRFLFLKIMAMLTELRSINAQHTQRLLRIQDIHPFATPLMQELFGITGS
# In short: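 hPXR-LucHepG2 cells in phenol red-free DMEM with 5% charcoal-stripped FBS, 2000 cells/well, attached 5 h, then exposed 24 h at 37C to compounds; rifampicin as positive agonist control (2.8 nM–92 uM). Luciferase luminescence read.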
# [10] = target: Glucocorticoid receptor (Homo sapiens) (UniProt P04150); test: GR-GFP Redistribution (AID 450;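 active = compounds whose dose series gives a full or clear partial fitted curve of increased nuclear translocation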; note: potency is the fitted concentration of half-maximal effect); settings: U2OS GR-GFP nuclear translocation, laser cytometry, 2 h
# Chain of Glucocorticoid receptor (Homo sapiens) (P04150 whole entry, looked up): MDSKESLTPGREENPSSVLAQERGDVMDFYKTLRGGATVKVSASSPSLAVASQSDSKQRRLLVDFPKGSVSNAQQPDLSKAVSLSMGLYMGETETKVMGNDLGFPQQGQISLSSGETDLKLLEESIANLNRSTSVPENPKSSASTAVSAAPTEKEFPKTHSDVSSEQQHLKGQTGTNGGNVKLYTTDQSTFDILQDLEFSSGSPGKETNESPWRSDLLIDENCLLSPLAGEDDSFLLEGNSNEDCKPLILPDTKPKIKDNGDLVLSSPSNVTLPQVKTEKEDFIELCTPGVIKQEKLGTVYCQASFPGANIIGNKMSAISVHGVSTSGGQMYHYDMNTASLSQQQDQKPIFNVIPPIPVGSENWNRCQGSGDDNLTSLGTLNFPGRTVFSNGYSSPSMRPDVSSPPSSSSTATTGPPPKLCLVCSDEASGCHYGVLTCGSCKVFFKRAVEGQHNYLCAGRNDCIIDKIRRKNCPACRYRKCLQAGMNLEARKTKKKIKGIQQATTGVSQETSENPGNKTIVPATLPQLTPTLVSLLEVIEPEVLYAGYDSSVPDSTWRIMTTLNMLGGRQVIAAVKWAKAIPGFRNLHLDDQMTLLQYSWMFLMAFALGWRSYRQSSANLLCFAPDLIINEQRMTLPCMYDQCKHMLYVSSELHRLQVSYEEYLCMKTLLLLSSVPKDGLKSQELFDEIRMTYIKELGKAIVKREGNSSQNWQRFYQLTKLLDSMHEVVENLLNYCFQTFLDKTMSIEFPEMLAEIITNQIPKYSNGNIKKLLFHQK
# [11] = target: Cytochrome P450 2D6 (Homo sapiens) (UniProt P10635); test: qHTS Assay for Inhibitors and Substrates of Cytochrome P450 2D6 (AID 891); settings: recombinant CYP2D6, luciferin-ME EGE luminescence; series mostly up to 57.1 µM; note: potency is the fitted concentration of half-maximal effect; nearly all actives have a fitted effect of over 60% in size
# Chain of Cytochrome P450 2D6 (Homo sapiens) (P10635 whole entry, looked up): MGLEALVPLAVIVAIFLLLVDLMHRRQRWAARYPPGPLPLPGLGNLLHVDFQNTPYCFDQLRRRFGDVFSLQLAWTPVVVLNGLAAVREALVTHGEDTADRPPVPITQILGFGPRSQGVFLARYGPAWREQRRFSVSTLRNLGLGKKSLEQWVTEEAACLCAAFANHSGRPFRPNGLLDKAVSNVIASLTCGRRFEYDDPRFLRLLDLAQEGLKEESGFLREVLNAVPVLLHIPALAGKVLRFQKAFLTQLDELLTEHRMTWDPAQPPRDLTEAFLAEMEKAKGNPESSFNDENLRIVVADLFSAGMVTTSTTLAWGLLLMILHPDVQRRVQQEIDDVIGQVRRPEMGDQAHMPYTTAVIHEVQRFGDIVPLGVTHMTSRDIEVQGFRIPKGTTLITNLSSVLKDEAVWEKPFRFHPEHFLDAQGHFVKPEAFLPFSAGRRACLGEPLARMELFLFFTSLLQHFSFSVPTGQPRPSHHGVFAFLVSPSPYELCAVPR
# In short: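 Luminescent read-out of luciferin formed by 5 nM human CYP2D6 demethylating 30 uM Luciferin-ME EGE (Km level) over 60 min at room temperature after NADPH regeneration addition. Data normalized to full inhibition by 1.43 uM quinidine.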
# [12] = target: Cytochrome P450 2D6 (Homo sapiens) (UniProt P10635); test: qHTS for inhibitors of CYP2D6 against the NCATS DSHEA and TCM libraries (AID 1919972); settings: CYP2D6 enzymatic inhibition, luminescence qHTS; series mostly up to 34.1 µM; note: potency is the fitted concentration of half-maximal effect
# In short: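 qHTS, concentration–response format with most substances from 19.5 nM. CYP2D6 + pro-luciferin substrate, 15 min with compound, then 1x NADPH regen, 30–45 min RT dark. Glo detection 30 min, luminescence. Quinidine control.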
# [13] = target: Cytochrome P450 2C19 (Homo sapiens) (UniProt P33261); test: qHTS for inhibitors of CYP2C19 against the NCATS DSHEA and TCM libraries (AID 1919974); settings: CYP2C19 enzyme inhibition, luminescence qHTS; series mostly up to 34.1 µM;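 note: luminescence from luciferin released by CYP2C19 oxidation of a pro-luciferin substrate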; note: potency is the fitted concentration of half-maximal effect
# Chain of Cytochrome P450 2C19 (Homo sapiens) (P33261 whole entry, looked up): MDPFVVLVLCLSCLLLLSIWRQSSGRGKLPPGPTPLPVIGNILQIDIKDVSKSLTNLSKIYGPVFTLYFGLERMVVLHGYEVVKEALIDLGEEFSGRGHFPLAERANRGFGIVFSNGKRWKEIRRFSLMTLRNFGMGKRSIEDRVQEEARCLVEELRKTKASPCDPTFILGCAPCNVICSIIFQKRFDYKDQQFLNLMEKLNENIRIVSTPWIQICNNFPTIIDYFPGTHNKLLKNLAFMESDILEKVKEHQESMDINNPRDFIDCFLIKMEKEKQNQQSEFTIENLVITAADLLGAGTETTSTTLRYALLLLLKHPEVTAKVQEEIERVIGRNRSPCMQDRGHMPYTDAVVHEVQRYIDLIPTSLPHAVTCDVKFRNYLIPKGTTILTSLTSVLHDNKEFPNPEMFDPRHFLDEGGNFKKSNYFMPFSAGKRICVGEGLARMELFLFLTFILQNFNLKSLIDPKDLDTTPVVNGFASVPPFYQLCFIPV
# In short: as §1
# [14] = target: Cytochrome P450 2C9 (Homo sapiens) (UniProt P11712); test: qHTS for inhibitors of CYP2C9 against the NCATS DSHEA and TCM libraries (AID 1919973); settings: recombinant CYP2C9 enzyme activity, luminescence; series mostly up to 34.1 µM; note: potency is the fitted concentration of half-maximal effect;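 for activity change, negative = inhibition: luminogenic pro-luciferin CYP2C9 substrate turned into luciferin with NADPH regeneration; % is set by controls: 0 for no effect and ±100 for the full control effect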
# Chain of Cytochrome P450 2C9 (Homo sapiens) (P11712 whole entry, looked up): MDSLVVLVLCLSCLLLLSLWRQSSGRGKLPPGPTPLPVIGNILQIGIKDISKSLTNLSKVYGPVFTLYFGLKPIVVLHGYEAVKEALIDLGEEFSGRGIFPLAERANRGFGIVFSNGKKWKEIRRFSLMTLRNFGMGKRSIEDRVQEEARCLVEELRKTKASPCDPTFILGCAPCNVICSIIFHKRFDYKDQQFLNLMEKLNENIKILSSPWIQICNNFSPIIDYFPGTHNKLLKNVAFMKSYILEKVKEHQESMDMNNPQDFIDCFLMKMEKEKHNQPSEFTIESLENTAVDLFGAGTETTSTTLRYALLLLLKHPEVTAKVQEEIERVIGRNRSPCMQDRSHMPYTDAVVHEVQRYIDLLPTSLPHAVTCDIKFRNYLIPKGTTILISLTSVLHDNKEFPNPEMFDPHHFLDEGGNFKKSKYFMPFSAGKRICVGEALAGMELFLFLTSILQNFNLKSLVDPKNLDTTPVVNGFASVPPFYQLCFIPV
# In short: as §1
# [15] = target: Alpha-galactosidase (Coffea arabica) (UniProt Q42656); test: Counterscreen for Glucocerebrosidase Inhibitors: qHTS Assay for Coffee Bean alpha-Galactosidase at pH 5.9 (AID 998); settings: coffee bean alpha-galactosidase enzyme assay; series mostly up to 76.9 µM;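 note: plate controls were uninhibited enzyme for no effect and no-enzyme basal signal for full effect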
# Chain of Alpha-galactosidase (Coffea arabica) (Q42656 whole entry, looked up): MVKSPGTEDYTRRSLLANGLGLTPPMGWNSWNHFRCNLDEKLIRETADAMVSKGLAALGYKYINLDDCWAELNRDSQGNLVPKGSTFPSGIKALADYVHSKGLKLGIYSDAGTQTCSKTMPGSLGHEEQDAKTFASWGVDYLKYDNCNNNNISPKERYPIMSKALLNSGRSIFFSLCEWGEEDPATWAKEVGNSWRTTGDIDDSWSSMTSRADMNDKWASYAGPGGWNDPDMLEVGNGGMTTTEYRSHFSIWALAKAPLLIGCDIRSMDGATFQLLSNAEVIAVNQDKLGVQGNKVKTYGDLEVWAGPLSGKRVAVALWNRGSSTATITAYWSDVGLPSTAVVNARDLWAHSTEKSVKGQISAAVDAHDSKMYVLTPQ
# In short: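 In 50 mM citric acid pH 5.9 with 0.005% Tween-20, coffee bean enzyme hydrolyses 80 uM 4-MU alpha-D-galactopyranoside over 20 min at RT. Activity is normalized to controls; AC50 comes from Hill-modelled concentration-response data.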
# [16] = qHTS drug screen for cell cycle checkpoint inhibitors in PARPi-resistant BRCA-mutant ovarian cancer cell lines. (AID 1963452; calls by dose curve); settings: PEO1/OlaR viability, CellTiter-Glo luminescence, 96 h, stronger effect = lower value
# In short: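 PEO1, PEO4 and PEO1/OlaR ovarian cancer cells, 600 per well, exposed 96 h at 37C to a dilution series. Viability read by CellTiter-Glo luminescence, normalized to DMSO and empty wells; activity summarized as Z-AUC.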
# [17] = NFAT Signaling Pathway (AID 444; active = well fitted curve in either direction with a large enough effect, not every such curve was filed as active;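 note: carbachol stimulus at about its EC50 of 1 µM final; % is set by controls: 0 for no effect and ±100 for the full control effect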); settings: Jurkat NFAT-bla M1, carbachol, beta-lactamase ratio, 5 h
# In short: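 Jurkat cells carrying an NFAT-driven β-lactamase reporter and co-transfected muscarinic M1 receptor were treated with compound plus carbachol (1 uM final, an EC50 level) for 5 h at 37 °C. CCF4 loading followed for 1 h at RT; 460/530 nm ratio gave %activity.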
# [18] = Stat Signaling Pathway (AID 446; active = well fitted curve in either direction with a large enough effect, not every such curve was filed as active;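 note: ME-180 cervical cancer cells given 40 pM IL-6 alongside compound; SIE-controlled beta-lactamase reporter measured as 460/530 nm FRET emission ratio; % is set by controls: 0 for no effect and ±100 for the full control effect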); settings: ME-180 (cervical carcinoma) SIE beta-lactamase reporter, IL-6 stimulated, 5 h; series mostly up to 17.2 µM
# In short: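 Emission at 460 and 530 nm (excitation 405 nm) reports SIE-controlled beta-lactamase in ME-180 cells. Cells received compound with 40 pM IL-6 for 5 hrs at 37 C; data scaled between 300 pM IL-6 and 125 nM JAK-inhibitor controls.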
# [19] = qHTS profiling for inhibitors of Plasmodium falciparum proliferation (AID 504749);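 note: 0% = DMSO vehicle and full inhibition = artemisinin control; nearly all actives have a fitted effect of over 60% in size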; settings: P. falciparum in erythrocytes, SYBR Green DNA, 72 h
# In short: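 Fluorescence of SYBR Green-bound parasite DNA, read at 485/535 nm, served as the growth measure. Infected erythrocytes were cultured with compound 72 h; artemisinin (0.29 uM) and DMSO wells defined the normalization range.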
# [20] = test system: HIV-1 nucleocapsid protein NCp7 (binding to TG oligonucleotide); test: HIV Nucleocapsid (AID 346; call rule not given here;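 note: potency is the fitted concentration of half-maximal effect; potency is for inhibitors that block NC binding and lower polarization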); settings: HIV-1 NC / fluorescein-TGTGTGTG probe, fluorescence polarization
# In short: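 10 nM TG4xF probe with 100 nM nucleocapsid protein in high-salt Hepes pH 7.5 (250mM NaCl) containing 1uM ZnCl2 and reducing agents. Compound inhibition of binding was read as fluorescein polarization after 1 hr at room temperature.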
structure (smiles),measurement,setting,value
Cc1ccc(-n2nccn2)c(C(=O)N2CCN(c3nc4cc(Cl)ccc4o3)CC[C@H]2C)c1,Potency,[1],inactive
CN1C[C@H](C(=O)N[C@]2(C)O[C@@]3(O)C4CCCN4C(=O)[C@H](Cc4ccccc4)N3C2=O)C[C@@H]2c3cccc4[nH]cc(c34)C[C@H]21 (some centres not stated),Potency,[2],0.224 µM (active)
same,Potency,[3],2.24 µM (active)
same,Potency,[4],2 µM (active)
same,Potency,[5],1.41 µM (active)
same,Potency,[6],0.891 µM (active)
C[S+](CC[C@H](N)C(=O)O)C[C@H]1O[C@@H](n2cnc3c(N)ncnc32)[C@H](O)[C@@H]1O (some centres not stated),Potency,[7],inactive
CC(=O)C1=C(O)[C@@H]2[C@H]3c4c[nH]c5cccc(c45)C[C@H]3C(C)(C)N2C1=O,Potency,[1],inactive
COC1=CC(=O)O[C@@H](/C=C/c2ccc3c(c2)OCO3)C1,Potency,[8],14.1 µM (active)
same,Potency,[9],inactive
COc1cc2c(cc1O)C[C@H]1c3c(cc(OC)c(O)c3-2)CCN1C,Potency,[10],> 46 µM (inactive)
same,Potency,[11],6.31 µM (active)
same,Potency,[12],5.01 µM (active)
same,Potency,[13],3.98 µM (active)
same,Potency,[9],inactive
C=C[C@H]1CN2CCc3c([nH]c4ccccc34)[C@H]2C[C@@H]1/C(=C\OC)C(=O)OC,Potency,[8],14.1 µM (active)
same,Potency,[14],3.16 µM (active)
same,Potency,[13],7.08 µM (active)
C=CCN1CC[C@]2(C)c3cc(O)ccc3CC1[C@@H]2C,Potency,[1],inactive
O=S(=O)(O)O,Potency,[8],inactive
same,Potency,[14],inactive
same,Potency,[13],inactive
same,Potency,[9],inactive
CC[C@@H]1CN2CC[C@]3(C(=O)Nc4ccccc43)[C@@H]2C[C@@H]1/C(=C\OC)C(=O)OC,Potency,[12],inactive
same,Potency,[13],11.2 µM (active)
COc1cc2c(cc1O)CC1NCCc3cc(OC)c(OC)c-2c31 (configuration not stated),Potency,[12],6.31 µM (active)
same,Potency,[9],inactive
S=C(S)N1CCCC1,outcome,[15],inactive
same,Potency,[2],2.82 µM (active)
same,Potency,[3],2.82 µM (active)
same,Potency,[4],3.16 µM (active)
same,Potency,[5],11.2 µM (active)
same,Potency,[6],2.51 µM (active)
COC(=O)C1=CO[C@@H](C)[C@@H]2CN3CC[C@@]4(C(=O)Nc5ccccc54)[C@@H]3CC12 (some centres not stated),Potency,[8],14.1 µM (active)
same,Potency,[12],inactive
same,Potency,[14],inactive
same,Potency,[13],inactive
same,Potency,[9],10 µM (active)
C=C[C@H]1CN2CC[C@@]3(C(=O)Nc4ccccc43)[C@@H]2C[C@@H]1/C(=C\OC)C(=O)OC,Potency,[8],12.6 µM (active)
same,Potency,[12],inactive
same,Potency,[14],inactive
COc1cc(OC)c(/C=C2/C(=O)Nc3ccccc32)c(OC)c1,outcome,[15],inactive
same,Potency,[5],12.6 µM (active)
same,Potency,[6],11.2 µM (active)
CC(=O)O[C@H]1C[C@@H]2CCC3C(CC[C@@]4(C)[C@H]3C[C@H]([N+]3(C)CCCCC3)[C@@H]4OC(C)=O)[C@@]2(C)C[C@@H]1[N+]1(C)CCCCC1 (some centres not stated),Potency,[4],11.2 µM (active)
CN1[C@@H]2CC(O)C[C@H]1[C@@H]1O[C@@H]12 (some centres not stated),Potency,[1],inactive
same,Z-AUC,[16],0.552 (inactive)
same,Z-AUC,[16]; measured here: PEO1 parental Z-AUC,0.772
same,Z-AUC,[16]; measured here: PEO4 Z-AUC,1.01
CCCCOC(=O)c1ccnc2cc(C(OCCN3CCCCC3)c3ccccc3C)sc12 (configuration not stated),Potency,[1],inactive
C#CCN(C)[C@@H](C)Cc1ccccc1,"activity change, negative = inhibition",[17]; at 17.2 µM (top of the series),-14.3% (inactive)
same,"activity change, negative = inhibition",[17]; at 38 µM (top of the series),-2.85% (inactive)
same,outcome,[18],inactive
same,Potency,[10],> 46 µM (inactive) and > 20.6 µM (inactive)
same,outcome,[15],inactive
same,Potency,[7],inactive
same,"activity, negative = inhibition","[19]; at 28.7 µM (top of the series), parasite line A",-9.65% (inactive)
same,"activity, negative = inhibition","[19]; at 28.7 µM (top of the series), parasite line B",13.3% (inactive)
O=C(Oc1ccccc1)N1CCC[C@@]2(CCN(Cc3cc(C(F)(F)F)cc(C(F)(F)F)c3)C2)C1,Potency,[20],> 20 µM (inactive)
same,outcome,[18],inactive
O=C(Oc1ccccc1)N1CCC[C@@]2(CCN(C(c3ccccc3)c3ccccc3)C2)C1,Potency,[20],> 20 µM (inactive)
same,Potency,[11],5.01 µM (active)
O=C(Oc1ccccc1)N1CCC2(CCCN(Cc3nccs3)C2)CC1,Potency,[20],> 20 µM (inactive)
same,outcome,[18],inactive
same,Potency,[11],5.01 µM (active)
CC(C)CN1CC[C@@]2(CCCN(C(=O)Oc3ccccc3)C2)C1,"activity change, negative = inhibition",[17]; at 7.69 µM (top of the series),-1.09% (inactive)
same,outcome,[18],inactive
same,Potency,[11],6.31 µM (active)
C/C=C1\C[N@@+]2(C)CC[C@@]34C(=C(C=O)[C@H]1C[C@H]32)Nc1ccccc14,"activity change, negative = inhibition",[17]; at 17.2 µM (top of the series),-3.46% (inactive)
same,outcome,[18],inactive
same,Potency,[10],> 20.6 µM (inactive)
C[C@@]12CC[C@H]3[C@@H](CC[C@@H]4C[C@H]5S[C@H]5C[C@]43C)[C@H]1CC[C@H]2O,"activity change, negative = inhibition",[17]; at 17.2 µM (top of the series),-8.3% (inactive)
same,outcome,[18],inactive
same,Potency,[10],> 20.6 µM (inactive)
same,Potency,[7],7.75 µM (active)
same,"activity, negative = inhibition","[19]; at 12.8 µM (top of the series), parasite line A",2.41% (inactive)
same,"activity, negative = inhibition","[19]; at 12.8 µM (top of the series), parasite line B",1.96% (inactive)
